From PubChem
Hits are enriched below; roughly 4.8% of the tested compounds scored in any of these assays.
ALR inh: inhibitors of human ALR sulfhydryl oxidase, primary screen, biochemical, H2O2 detection, HRP-luminol luminescence, single point; 3.8% of 290,000 active; purified ALR, DTT oxidation; inhibition, % (test concentration not listed); FAD-linked sulfhydryl oxidase ALR (Homo sapiens), P55789;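 active = mean replicate inhibition above about 79%, with every replicate also reaching it, limit read from the data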
Target sequence (P55789 whole entry, looked up): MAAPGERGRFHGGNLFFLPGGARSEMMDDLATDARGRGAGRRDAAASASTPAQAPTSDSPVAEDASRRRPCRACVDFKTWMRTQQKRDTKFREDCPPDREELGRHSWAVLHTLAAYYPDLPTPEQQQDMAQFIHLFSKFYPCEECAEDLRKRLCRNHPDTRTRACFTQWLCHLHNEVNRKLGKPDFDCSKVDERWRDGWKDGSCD
HIF act: HIF pathway transcriptional activators, primary screen, cell-based, U2OS HRE-luciferase, luminescence | activation, % at 7.5 µM (by protocol) | U2OS HRE-luciferase reporter; normalized: DMSO 0%, desferrioxamine 100% | AID 1910, 2009 | 0.32% of 300,000 active;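 active = mean activation of at least 10% of the iron chelator positive control signal, with at least half of replicates also reaching 10%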
SUMO Mot1 rescue: yeast Mot1-301 growth rescue at high temperature, primary screen, SUMOylation pathway inhibitor project, S. cerevisiae, ATP luminescence, 38.5C. 1% of 320,000 active. growth rescue, % at 18.8 µM. S. cerevisiae Mot1-301 growth rescue; percent above DMSO median, 100 means doubled. AID 2716, 2010;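 active = every valid replicate shows activation above 250% relative to neutral control wells; inactive = the rest, any valid replicate at or below 250%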
AI-2 QS modul: Vibrio harveyi AI-2 quorum sensing modulators, primary screen, JMH597 strain, luminescence/OD600 ratio | 0.4% of 300,000 active | activity change, % at 7.5 µM | Vibrio harveyi JMH597 AI-2 luminescence/OD600 ratio, 9 h; hits give low values; strain lacks LuxN and CqsS sensors; 0 = neutral-control median; in the data active = activity change below about -75%, passing the limit was not always enough;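 note: luminescence divided by OD600 gain over 9 h not by final OD600 alone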
Yeast Mot1 SUMO: growth restoration of Mot1-301 yeast on galactose, dose response, SUMO pathway inhibitor project, whole organism, S. cerevisiae, ATP luminescence, cherry-picked samples; shares compounds with SUMO Mot1 rescue; S. cerevisiae Mot1-301 galactose growth, 24 h; -100 = growth of slx-deleted rescue strain; growth activity, percent, % at 42 µM; 2,300 tested, under 10 active; AID 493004, 2010;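 active = Signal drops as the depositor expects, and the fitted half-maximal dose is no more than ten times the top valid tested dose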;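 note: more negative values mean stronger growth rescue toward the control strain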
Each line names hits and unclear results; the compound was inactive in the other large screens (follow-up assays come after a bar, where shown).

Cc1[nH]c2ccc(F)cc2c1CCN(Cc1cccnc1)C(=S)Nc1ccccc1	none
C=CCN1C(=O)c2cccc3c(N4CCCCC4)ccc(c23)C1=O	none
Cc1cc(N2CCN(C/C=C/c3ccccc3)CC2)n2ncnc2n1	none (no result: HIF act)
O=C(CC12CC3CC(CC(C3)C1)C2)Nc1nncs1	none
Cc1ccc2nc(Cc3ccc(N)cc3)[nH]c2c1	none (no result: ALR inh, HIF act)
COc1ccccc1CNC(=O)[C@H](C)NC(=O)C1CCN(C(=O)[C@@H](N)CC(C)C)CC1	SUMO Mot1 rescue 617.8 | Yeast Mot1 SUMO inactive
O=C(O)Cn1nnc(-c2ccc(OCc3ccccc3)cc2)n1	none (no result: ALR inh)
CCN1C(=O)N(C)[C@@H](c2ccccc2)C(C(=O)OC)=C1C	SUMO Mot1 rescue 948.4 | Yeast Mot1 SUMO inactive
Cc1ccc(C(=O)Nc2nc(-c3ccc(F)cc3)cs2)o1	SUMO Mot1 rescue 410 | Yeast Mot1 SUMO inactive
COc1ccc(NC(=O)N(C)C[C@H]2Oc3c(NC(=O)c4nc5ccccc5s4)cccc3C(=O)N([C@@H](C)CO)C[C@H]2C)cc1	none (no result: HIF act, AI-2 QS modul)
COc1ccc(S(=O)(=O)n2nc(OC(=O)c3cccs3)cc2N)cc1	none
COc1cc(NC(=O)c2ccc3c(SCC(=O)O)c4c(nc3c2)CCC4)cc(OC)c1OC	none
CCOC(=O)/C=C/C(=O)OCC(=O)NCc1ccccc1	none
O=C(COc1ccccc1C(=O)NCc1ccccc1)Nc1ccccc1	none (no result: HIF act, AI-2 QS modul)
CCOc1ccc(CCNC(=O)c2cc3c(s2)CS(=O)(=O)C3)cc1OCC	none
CC(NC(=O)c1ccccc1)c1nnc(SCc2nc3ccccc3c(=O)[nH]2)n1C (configuration not stated)	none
O=S(=O)(c1ccccc1)N1CCN(c2nc3ccccc3s2)CC1	SUMO Mot1 rescue 452.6 | Yeast Mot1 SUMO inactive
CCOCCn1c(N2CCCC2)nc2c1c(=O)n(C)c(=O)n2C	none
COC(=O)[C@@H](NC(=O)Nc1ccc(S(N)(=O)=O)cc1)C(C)C	SUMO Mot1 rescue 373.3 | Yeast Mot1 SUMO inactive
CC(C)Sc1nc2ccccc2n1CC(=O)NCc1ccc2c(c1)OCO2	none
CCOC(=O)c1oc2cc(OC(C)=O)ccc2c(=O)c1-c1ccc(OC)c(OC)c1	SUMO Mot1 rescue 510 | Yeast Mot1 SUMO inactive
Cn1c(NCc2ccco2)nc2c1c(=O)n(Cc1ccc(Cl)cc1)c(=O)n2C	SUMO Mot1 rescue active | Yeast Mot1 SUMO inactive
C/C(=N\NC(=O)Cc1csc(N2CCOCC2)n1)c1ccccc1	SUMO Mot1 rescue 476 | Yeast Mot1 SUMO inactive
CCc1nnc(NC(=O)CSc2nc3c(cc2C#N)CCCC3)s1	SUMO Mot1 rescue 735.8 | Yeast Mot1 SUMO inactive
Nc1cc(=O)[nH]c(=O)n1CCc1ccccc1	SUMO Mot1 rescue 541.9 | Yeast Mot1 SUMO inactive
O=C(O)CCC(=O)c1ccc2c(c1)OCCO2	none (no result: HIF act)
COc1ccc(Cn2nnnc2CN2CCN(c3ccc(OC)cc3)CC2)cc1	SUMO Mot1 rescue 884.6 | Yeast Mot1 SUMO inactive
CC(=O)OC(C)[C@H]1CC[C@H]2[C@@H]3CC[C@H]4C[C@@H](OC(C)=O)CC[C@]4(C)C3=CC[C@]12C (some centres not stated)	none
CCc1ccccc1NC(=O)c1ccc(CN2CCC(Cc3ccccc3)CC2)cc1	none
O=C(NC(=S)NNC(=O)c1ccccc1O)c1cccc([N+](=O)[O-])c1	SUMO Mot1 rescue 368.2 (no result: ALR inh) | Yeast Mot1 SUMO inactive
O=C1OCc2cc(NS(=O)(=O)c3cccs3)ccc21	SUMO Mot1 rescue 411 | Yeast Mot1 SUMO inactive
CS(=O)(=O)NCc1ccc(C(=O)NC2CCCCC2)cc1	SUMO Mot1 rescue 617.4 | Yeast Mot1 SUMO inactive
CN(C)CCCN(C(=O)c1cc(-c2cccs2)nc2ccccc12)c1nc2ccc(F)cc2s1	none
COc1c(C)cc(S(=O)(=O)NC2CC(C)(C)NC(C)(C)C2)c(C)c1C	SUMO Mot1 rescue 687.4 | Yeast Mot1 SUMO inactive
C=CCS(=O)(=O)c1nc2ccccc2s1	none
Cc1ccc(C2C3=C(CC(C)(C)CC3=O)Nc3onc(C)c32)cc1 (configuration not stated)	none (no result: ALR inh)
COCCNc1nnc(SCC(=O)NNC(=O)c2ccc([N+](=O)[O-])cc2)s1	none
COc1ccc(NC(=S)Nc2ccccc2OC)c(OC)c1	SUMO Mot1 rescue 475.7 | Yeast Mot1 SUMO inactive
CC(=O)N(C)c1ccc(N2CCOCC2)c2c1C(=O)c1ccccc1C2=O	SUMO Mot1 rescue 455.9 | Yeast Mot1 SUMO inactive
Nc1ccc(NC(=O)c2ccco2)c(Cl)c1	ALR inh 98.8, SUMO Mot1 rescue 439.5 | Yeast Mot1 SUMO inactive
O=C(NCc1nc(-c2ccccc2)no1)c1cccs1	SUMO Mot1 rescue 499.4, AI-2 QS modul -78.8 | Yeast Mot1 SUMO inactive
Cc1ccc(CNC(=O)CCn2cc(-c3ccc(C)cc3)nc2CCN)cc1	SUMO Mot1 rescue active (no result: HIF act, AI-2 QS modul) | Yeast Mot1 SUMO inactive
Cc1ccc(-c2ccc(=O)n(Cc3cccc(Br)c3)n2)cc1	none
Cc1ccc(S(=O)(=O)N[C@@H](Cc2ccccc2)C(=O)CCl)cc1	ALR inh 97.9, SUMO Mot1 rescue 607.9 (no result: HIF act) | Yeast Mot1 SUMO inactive
Cc1noc(C)c1S(=O)(=O)N1CCCC(C(=O)NCC2CCCO2)C1 (configuration not stated)	SUMO Mot1 rescue active | Yeast Mot1 SUMO inactive
CCNC(=O)C1CCCc2c1[nH]c1ccc(Cl)cc21 (configuration not stated)	none
CCCC(O)(c1ccc(Br)cc1)C(CN1CCOCC1)c1ccc(Cl)cc1 (configuration not stated)	SUMO Mot1 rescue 554.8 | Yeast Mot1 SUMO inactive
Cc1cc(=O)oc2cc(OCC(=O)NC3CCCCC3)ccc12	none
COc1cc(/C=N/NC(=O)c2cccc([N+](=O)[O-])c2)ccc1O	ALR inh 99.1, SUMO Mot1 rescue active | Yeast Mot1 SUMO inactive
O=C1OC(Cc2ccccn2)C(O)=C1C1=NCCCN1 (configuration not stated)	SUMO Mot1 rescue 375 (no result: ALR inh, HIF act) | Yeast Mot1 SUMO inactive
O=C(NCSc1ccnc(SCNC(=O)c2ccccc2)n1)c1ccccc1	none
O=C(CC(c1ccccc1)c1ccccc1)Nc1ccc(C(=O)O)cc1	none (no result: ALR inh)
Cc1ccc2c(c1)cc(CN(CCc1ccccc1)C(=O)N1CCOCC1)c1nnnn12	none (no result: ALR inh)
Nc1c(-c2ccccc2)c(CSc2nc3ccccc3[nH]2)nn1-c1ccc(Cl)cc1	none (no result: ALR inh)
CC1CCCC(C)N1CCCNC(=O)c1csc2c1CCCCC2 (configuration not stated)	SUMO Mot1 rescue 459 | Yeast Mot1 SUMO inactive
O=C(NCCCO)/C(=C\c1ccco1)NC(=O)c1ccco1	none
Cc1c(C(=O)N2CCCC2)c(S(=O)(=O)Nc2cccc(Br)c2)c(C)n1C	SUMO Mot1 rescue 708.9 | Yeast Mot1 SUMO inactive
CCCN1C(=O)c2ccccc2NC1c1ccc(C)cc1 (configuration not stated)	SUMO Mot1 rescue 457.8 | Yeast Mot1 SUMO inactive
COc1ccc(CC(=O)NCCN2CCOCC2)cc1	SUMO Mot1 rescue 395 | Yeast Mot1 SUMO inactive
CCOC(=O)c1cc2sc(C)cc2n1CC(=O)Nc1ccc2c(c1)OCCO2	SUMO Mot1 rescue 784.4 | Yeast Mot1 SUMO inactive
Cc1ccc(C(=O)NCCCNC(=O)c2ccc(C)nc2)cc1	SUMO Mot1 rescue 424 | Yeast Mot1 SUMO inactive
